Measured values taken from PubChem BioAssay (NCATS).
Records with an inconclusive call do not appear. Entries that show only a call come without a potency. A number with no mark means an inactive call. Calls of active or inactive are those of the source. The call rests on the fitted dose curve; in most records, active means well fitted curve in the direction sought with a large enough effect; inconclusive means small, poorly fitted or top-dose-only effect, or another doubt; inactive means no such curve, though single readings can be large; an effect the other way counts as inactive or inconclusive.

Assays:
[1] = molecular target: Cellular tumor antigen p53 (Homo sapiens) (UniProt P04637); test: Primary qHTS for small molecule compounds that upregulate eGFP-tagged delta133p53alpha (in N-terminal) cells. (AID 2060322); conditions: NCI-H358 eGFP-delta133p53alpha fluorescence, 24 h; activation: active compounds read high; further: nearly all actives have a fitted effect of over 75% in size; further: potency means the concentration at half of the fitted maximal effect;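 on activation: cells pre-induced with doxycycline then dosed without doxycycline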
Cellular tumor antigen p53 (Homo sapiens), sequence (P04637 whole entry, looked up): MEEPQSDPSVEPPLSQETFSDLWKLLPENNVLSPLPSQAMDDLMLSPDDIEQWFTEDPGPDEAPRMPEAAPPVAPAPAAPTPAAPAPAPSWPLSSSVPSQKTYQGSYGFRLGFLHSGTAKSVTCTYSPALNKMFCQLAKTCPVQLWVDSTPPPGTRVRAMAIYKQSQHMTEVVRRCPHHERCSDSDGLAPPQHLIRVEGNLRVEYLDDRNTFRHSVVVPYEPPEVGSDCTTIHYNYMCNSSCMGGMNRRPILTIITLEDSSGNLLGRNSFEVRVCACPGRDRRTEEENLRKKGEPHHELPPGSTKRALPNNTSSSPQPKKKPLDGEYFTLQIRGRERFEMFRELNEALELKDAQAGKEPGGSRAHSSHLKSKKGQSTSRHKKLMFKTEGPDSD
In short: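 NCI-H358 cells pre-induced 24 h with 10 ng/ml doxycycline for eGFP-delta133p53alpha, plated dox-free and exposed 24 h at 37C to titrated compounds. Fixed, Hoechst-stained; gated GFP peak intensity by laser scanning cytometry, normalized to DMSO (0%) and 57.5 uM 5-azacytidine (100%).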

[2] = molecular target: Aldehyde dehydrogenase, mitochondrial (Homo sapiens) (UniProt P05091); test: qHTS for Inhibitors of the Aldehyde Dehydrogenase Family (ALDH2) Primary screen (AID 2061308); conditions: ALDH2 enzyme inhibition qHTS, 1536-well; series mostly up to 56 µM; further: nearly all actives have a fitted effect of over 55% in size
[3] = molecular target: Retinaldehyde dehydrogenase 3 (Homo sapiens) (UniProt P47895); test: qHTS for Inhibitors of the Aldehyde Dehydrogenase Family (ALDH1A3) Primary screen (AID 2061315); conditions: ALDH inhibition qHTS; series mostly up to 56 µM

Q: Which activation [1] does the source give for `C=CC1C(O[C@@H]2O[C@H](CO)[C@@H](O)[C@H](O)[C@H]2O)OC=C(C(=O)OC)C1CC(=O)O` (some centres undefined) here?
A: The activation was 23.2%.

Q: And the Potency [2]?
A: Its Potency is “inactive”.

Q: What about the Potency [3] of the same molecule?
A: Its Potency is “inactive”.

Q: Which activation [1] does the source give for `CCCC(=O)Nc1cccc(NC(=O)c2ccccc2Br)c1` here?
A: The activation was -11.7%.

Q: What about the Potency [2] of the same molecule?
A: The Potency was “inactive”.

Q: What about the Potency [3] of the same molecule?
A: Its Potency is “inactive”.

Q: With `C[C@@H]1O[C@@H](O[C@H]2[C@H](OC(=O)[C@]34CCC(C)(C)C[C@H]3C3=CCC5[C@@]6(C)C[C@H](O)[C@H](O[C@@H]7O[C@H](C(=O)O)[C@@H](O)[C@H](O)[C@H]7O)[C@@](C)(CO)C6[C@H](O)C[C@@]5(C)[C@]3(C)C[C@H]4O)O[C@@H](CO)[C@@H]2O)[C@H](O)[C@H](O)[C@H]1O[C@@H]1OC[C@@H](O)[C@H](O[C@H]2OC[C@](O)(CO)[C@H]2O)[C@H]1O` (some centres undefined) as the molecule, how does the activation [1] read?
A: Its activation is 21.4%.

Q: What about the activity change, negative = inhibition [2] of the same molecule?
A: Its activity change, negative = inhibition is 4.26% [at 11.2 µM].

Q: And the activity change, negative = inhibition [3]?
A: The activity change, negative = inhibition was 16.1% [at 11.2 µM].

Q: What does the source list for `C=C(C(=O)O)C1CC2=C(C)C(=O)CC2C(C)CC1O` (centres undefined)?
A: Potency [1]: 12 µM (active); Potency [2]: inactive; Potency [3]: inactive

Q: What does the source list for `CCn1cc(NC(=S)Nc2cc(Cl)ccc2OC)c(C(N)=O)n1`?
A: activation [1]: -5%; Potency [2]: inactive; Potency [3]: inactive

Q: Which results are given for `CCC(C)(O)C(O)C(=O)OCc1ccc(O[C@@H]2O[C@H](CO)[C@@H](O)[C@H](O)[C@H]2O)cc1` (some centres undefined)?
A: activation [1]: -6.87%; Potency [2]: inactive; Potency [3]: inactive

Q: Which activation [1] does the source give for `CCC(C)C(=O)OC[C@H]1O[C@H](O[C@H]2O[C@H](CO)[C@@H](O)[C@H](O)[C@H]2O)[C@H](O)[C@@H](O)[C@@H]1O` (some centres undefined) here?
A: Its activation is 1.53%.

Q: What about the Potency [2] of the same molecule?
A: Its Potency is “inactive”.

Q: And the Potency [3]?
A: Its Potency is “inactive”.

Q: What does the source list for `COC(=O)[C@H](O)[C@H]1C(C)(C)[C@H](OC(=O)C(C)C)[C@@]2(O)C(=O)[C@]1(C)C1CC[C@]3(C)C(CC(=O)O[C@H]3c3ccoc3)[C@]13O[C@@H]32` (some centres undefined)?
A: activation [1]: 6.11%; Potency [2]: inactive; Potency [3]: inactive
